Reference: PubChem BioAssay (NCATS)
Inconclusive results are not listed. Where a call stands in place of a potency, no number is given. Unmarked numbers belong to inactive results. Active and inactive are the calls of the source. Calls follow the shape of the dose curve; as a rule, active = well fitted inhibition curve with a large enough effect; inconclusive = small, poorly fitted or top-dose-only effect; inactive = no such curve, though single readings can be large or run the other way.

Test: Primary qHTS for inhibitors of nuclear receptor binding SET domain protein 2 (NSD2) in an RCH-ACV wild type WT cells (2C) (AID 1645877); also: nearly all actives have a fitted effect of over 70% in size
Details: RCH-ACV (leukaemia line) NSD2 WT (2C) viability, CellTiter-Glo, 72 h; series mostly up to 44.9 µM
Potency is read from the fitted curve at half-maximal effect.

Structure (SMILES) | Potency | outcome | activity change, negative = cell killing
C=C1C(=O)OC[C@H]2C(C(=O)O)=CC3CC(C)(C)C[C@@]132 (some centres undefined) | inactive |  | 
C[C@H]1CC[C@@]2(OC1)O[C@H]1CC3C4CC[C@H]5C[C@@H](O)CC[C@]5(C)C4CC(=O)[C@]3(C)[C@H]1[C@@H]2C (some centres undefined) | inactive |  | 
N=C(N)c1ccc2nc(-c3cc(CC(=O)NC(CC(=O)O)C(=O)O)cc(-c4cc(S(N)(=O)=O)ccc4O)c3O)[nH]c2c1 (centres undefined) | inactive |  | 
CCN=C1N[C@@H]2[C@@H](O)[C@H](O)[C@@H](CO)O[C@@H]2S1 | inactive |  | 
O=C(O)CCc1ccc(NCc2cccc3c2CCCN3CCOc2ccccc2)cc1F | inactive |  | 
COc1cc(O)c2c(c1)C1(OC2=O)C(C)=CC(=O)C1O (centres undefined) | inactive |  | 
CC1CC(O)/C=C/C(O)/C=C\C(=O)O1 (centres undefined) | inactive |  | 
CC1(C)CC[C@]2(C(=O)O[C@@H]3O[C@H](CO[C@@H]4O[C@H](CO)[C@@H](O)[C@H](O)[C@H]4O)[C@@H](O)[C@H](O[C@@H]4O[C@H](CO)[C@@H](O)[C@H](O)[C@H]4O)[C@H]3O)CC[C@]3(C)C(=CCC4[C@@]5(C)CC[C@H](O[C@@H]6OC[C@@H](O)[C@H](O)[C@H]6O)[C@@](C)(C(=O)O)C5CC[C@]43C)[C@@H]2C1 (some centres undefined) |  | inactive [at 9.23 µM] | 
CC1(C)CC(NC(=O)C(=O)Nc2ccc(Cl)cc2)CC(C)(C)N1 | inactive |  | 
CC(C)CC(=O)NCCn1cc(C(=O)O)c(=O)cc1C(O)c1ccccc1 (centres undefined) | inactive |  | 
Cc1c(O)cc2c(c1O)COC1(O)CCCOC21 (centres undefined) | inactive |  | 
COc1c(C)c(OCC(O)C(C)(C)O)cc2c1CNC2=O (centres undefined) | inactive |  | 
CC(O)C1CCC2C3CCC4CC(OC5OC(C(=O)O)C(O)C(O)C5O)CCC4(C)C3CCC12C (centres undefined) | inactive |  | 
COC(=O)C1=CO[C@@H](O[C@@H]2O[C@H](CO)[C@@H](O)[C@H](O)[C@H]2O)/C(=C\CO)[C@@H]1CC(=O)OCCc1ccc(O)cc1 | inactive |  | 
CCC(C)/C=C(C)/C=C/C1=CC2=C(Cl)C(=O)C(C)(OC(C)=O)C(=O)C2=CN1C(CCCN=C(N)N)C(=O)O (centres undefined) | inactive |  | 
CC1(C)CCCC2(C)c3c4c(c(=O)oc(=O)c3=CCC12)=CCC1C(C)(C)CCCC41C (centres undefined) | inactive |  | 
CCc1nnc(NS(=O)(=O)c2ccc(NC(=S)NC(=O)/C=C/c3ccc(F)cc3)cc2)s1 | inactive |  | 
CC1CCC2C(C)(C)C(O)C(O)CC2(C)C12Cc1c(O)cc(CO)c(C=O)c1O2 (centres undefined) | inactive |  | 
Cc1ccccc1NC(=O)Nc1ccc(CN2C(=O)N([C@@H](CC(C)C)C(=O)N[C@@H](CC(=O)O)c3ccccc3)C(=O)C2(C)C)cc1 | inactive |  | 
COc1cc(/C=C/c2ccccc2)c(C(=O)O)c(O)c1CC=C(C)C | inactive |  | 

Structure (SMILES) | Potency | outcome | activity change, negative = cell killing
CC1OC(O[C@H]2CC[C@@]3(C)C(CC[C@]4(C)C3CC=C3C5CC(C)(C)CC[C@]5(C(=O)OC5OC(CO)C(OC6OCC(OC7OCC(O)C(O)C7O)C(O)C6O)C(O)C5O)CC[C@]34C)C2(C)C)C(O)C(O)C1OC1OC(CO)C(O)C(OC2OC(CO)C(O)C(O)C2O)C1O (some centres undefined) |  |  | -19.1% [at 9.23 µM]
C=C1CCC2[C@](C)(CO)CCC[C@@]2(C)[C@@H]1CCC1=CCOC1=O (some centres undefined) | inactive |  | 
O=C(O)CC1(O)C(=O)Nc2ccccc21 (centres undefined) | inactive |  | 
O=C(/C=C/c1ccccc1)OC[C@H]1O[C@@H](OC(=O)c2cc(O)c(O)c(O)c2)[C@H](O)[C@@H](O)[C@@H]1O | inactive |  | 
COc1ccc(CCC(=O)c2c(O)cc(O[C@@H]3O[C@H](CO)[C@@H](O)[C@H](O)[C@H]3O[C@@H]3O[C@@H](C)[C@H](O)[C@@H](O)[C@H]3O)cc2O)cc1O | inactive |  | 
C[C@@H]1CC[C@]2(C(=O)O)CC[C@]3(C)C(=CCC4[C@@]5(C)C[C@@H](O)[C@@H](O)C(C)(C)C5CC[C@]43C)C2[C@]1(C)O (some centres undefined) | inactive |  | 
CC1C2=CC(=O)OC2(O)CC2C1CCC1C(C)(C)CCC(O)C21C (centres undefined) | 8.98 µM (active) |  | 
C[C@H]1CC(=O)C2=C(C1)C(O)C(O)[C@@]1(O)[C@H]2C(=O)c2cccc(O)c2[C@@H]1O (some centres undefined) | inactive |  | 
C/C(=C\CCC(C)(C)O)CCO[C@@H]1O[C@H](CO[C@@H]2O[C@@H](C)[C@H](O)[C@@H](O)[C@H]2O)[C@@H](O)[C@H](O)[C@H]1O | inactive |  | 
O=C(/C=C/c1ccc(O)c(O)c1)O[C@H]1[C@@H]2C=CO[C@@H](O[C@@H]3O[C@H](CO)[C@@H](O)[C@H](O)[C@H]3O)[C@@H]2[C@@]2(CO)O[C@@H]12 | inactive |  | 
CC1=C(CCC(C)O[C@@H]2O[C@H](CO)[C@@H](O)[C@H](O)[C@H]2O)C(C)(C)CC(O)C1 (some centres undefined) | inactive |  | 
COc1cc(/C=C/C(=O)O[C@H]2[C@@H]3C=CO[C@@H](O[C@@H]4O[C@H](CO)[C@@H](O)[C@H](O)[C@H]4O)[C@@H]3[C@@]3(CO)O[C@@H]23)ccc1O | inactive |  | 
COC(=O)C1C(O)CCC2CN3CCc4c([nH]c5ccccc45)C3CC21 (centres undefined) | inactive |  | 
C/C(=C\CO)CC/C=C(\C)C(=O)O[C@@H]1O[C@H](CO)[C@@H](O)[C@H](O)[C@H]1O | inactive |  | 
C=C1CC2C(C)(CCC(=O)O)C(C(C)(C)O)CCC2(C)C2(C(=O)OC)C(=O)C(C)(O)C(=O)C12C (centres undefined) | inactive |  | 
CC1CC2(O)OC(=O)C3=C2C(CCC3)[C@@]12C[C@@H](c1ccoc1)OC2=O (some centres undefined) | inactive |  | 
O=C(Nc1ccc(N2CCC(C(=O)N3CCOCC3)CC2)cc1)c1cnc(Oc2ccccc2)nc1 | inactive |  | 
CC1CC2OCC3(O)CCC(O)C(C14CC(c1ccoc1)OC4=O)C23CO (centres undefined) | inactive |  | 
COC1OC(OC)C(O)(CCC2(C)C(C)CCC3(C)C2CC(O)C(O)C32CO2)C1O (centres undefined) | inactive |  | 
